Experimental data: the supplement of paper PMC12282887
± gives the standard deviation of the averaged measurements.

Key:
Test in all cases: promoter activity interaction Z-score (Lux/OD deviation from empty-vector control); higher = stronger promoter induction by the compound
[1] = system: E. coli BW25113 acrABp lux reporter
Summary of the method: (§1)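 Low-copy luxCDABE promoter reporters were carried by E. coli BW25113, either wild type or lacking one of three genes, grown in 40 µl LB Lennox in 384-well plates at 37°C. Each compound was run at four 1:2 dilutions in biological duplicates, with OD600 and luminescence read every 30 min for 12 h. Integration used 0–8 h for wild type and 1–9 h for deletion strains, and wells under 10% of the median growth value were removed. Luminescence normalised to growth was fitted against a control, and the Z-transformed residual is the score.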

[2] = system: E. coli BW25113 micFp lux reporter
Summary of the method: as §1

[3] = system: E. coli BW25113 ompFp lux reporter
Summary of the method: as §1

[4] = system: E. coli BW25113 robp lux reporter
Summary of the method: as §1

[5] = system: E. coli BW25113 soxSp lux reporter
Summary of the method: as §1

[6] = system: E. coli BW25113 tolCp lux reporter
Summary of the method: as §1

[7] = 11.4 µg/ml, genetic background: wild type
[8] = 11.4 µg/ml, genetic background: ΔmarA
[9] = 11.4 µg/ml, genetic background: Δrob
[10] = 11.4 µg/ml, genetic background: ΔsoxS
[11] = 22.8 µg/ml, genetic background: wild type
[12] = 22.8 µg/ml, genetic background: ΔmarA
[13] = 22.8 µg/ml, genetic background: Δrob
[14] = 22.8 µg/ml, genetic background: ΔsoxS
[15] = 45.5 µg/ml, genetic background: wild type
[16] = 45.5 µg/ml, genetic background: ΔmarA
[17] = 45.5 µg/ml, genetic background: Δrob
[18] = 45.5 µg/ml, genetic background: ΔsoxS
[19] = 91.1 µg/ml, genetic background: wild type
[20] = 91.1 µg/ml, genetic background: ΔmarA
[21] = 91.1 µg/ml, genetic background: Δrob
[22] = 91.1 µg/ml, genetic background: ΔsoxS

Cn1c(=O)[nH]c2[nH]c(=O)[nH]c2c1=O [1-Methyluric acid]
promoter activity interaction Z-score [1, 7]: -0.104 ± 0.078
promoter activity interaction Z-score [1, 8]: 0.564 ± 0.66
promoter activity interaction Z-score [1, 9]: -0.212 ± 0.12
promoter activity interaction Z-score [1, 10]: 0.297 ± 0.53
promoter activity interaction Z-score [1, 11]: 0.00584 ± 0.0026
promoter activity interaction Z-score [1, 12]: 0.938 ± 0.94
promoter activity interaction Z-score [1, 13]: -0.286 ± 0.35
promoter activity interaction Z-score [1, 14]: 0.0572 ± 0.41
promoter activity interaction Z-score [1, 15]: -0.247 ± 0.3
promoter activity interaction Z-score [1, 16]: -0.354 ± 0.38
promoter activity interaction Z-score [1, 17]: -0.533 ± 0.26
promoter activity interaction Z-score [1, 18]: 0.207 ± 0.88
promoter activity interaction Z-score [1, 19]: -0.104 ± 0.14
promoter activity interaction Z-score [1, 20]: 0.464 ± 0.1
promoter activity interaction Z-score [1, 21]: -0.246 ± 0.046
promoter activity interaction Z-score [1, 22]: 0.186 ± 0.74
promoter activity interaction Z-score [2, 7]: -0.0236 ± 0.39
promoter activity interaction Z-score [2, 8]: 0.118 ± 0.021
promoter activity interaction Z-score [2, 9]: 0.0501 ± 0.18
promoter activity interaction Z-score [2, 10]: 0.153 ± 0.11
promoter activity interaction Z-score [2, 11]: 0.0921 ± 0.34
promoter activity interaction Z-score [2, 12]: 0.0777 ± 0.13
promoter activity interaction Z-score [2, 13]: 0.162 ± 0.1
promoter activity interaction Z-score [2, 14]: -0.0599 ± 0.019
promoter activity interaction Z-score [2, 15]: -0.0797 ± 0.0059
promoter activity interaction Z-score [2, 16]: 0.0715 ± 0.14
promoter activity interaction Z-score [2, 17]: -0.119 ± 0.051
promoter activity interaction Z-score [2, 18]: 0.323 ± 0.18
promoter activity interaction Z-score [2, 19]: -0.191 ± 0.057
promoter activity interaction Z-score [2, 20]: 0.0296 ± 0.15
promoter activity interaction Z-score [2, 21]: -0.0667 ± 0.089
promoter activity interaction Z-score [2, 22]: 0.409 ± 0.52
promoter activity interaction Z-score [3, 7]: 0.326 ± 0.31
promoter activity interaction Z-score [3, 8]: 0.693 ± 0.12
promoter activity interaction Z-score [3, 9]: 0.46 ± 0.48
promoter activity interaction Z-score [3, 10]: 0.431 ± 0.45
promoter activity interaction Z-score [3, 11]: 0.321 ± 0.41
promoter activity interaction Z-score [3, 12]: 0.558 ± 0.49
promoter activity interaction Z-score [3, 13]: 0.739 ± 0.54
promoter activity interaction Z-score [3, 14]: 0.326 ± 0.25
promoter activity interaction Z-score [3, 15]: -0.32 ± 0.069
promoter activity interaction Z-score [3, 16]: 0.0147 ± 0.41
promoter activity interaction Z-score [3, 17]: -1.23 ± 0.62
promoter activity interaction Z-score [3, 18]: -0.438 ± 0.48
promoter activity interaction Z-score [3, 19]: 0.135 ± 0.01
promoter activity interaction Z-score [3, 20]: 0.619 ± 0.048
promoter activity interaction Z-score [3, 21]: -0.101 ± 0.29
promoter activity interaction Z-score [3, 22]: 0.374 ± 1.1
promoter activity interaction Z-score [4, 7]: -0.269 ± 0.61
promoter activity interaction Z-score [4, 8]: 0.351 ± 0.24
promoter activity interaction Z-score [4, 9]: 0.112 ± 0.039
promoter activity interaction Z-score [4, 10]: 0.0211 ± 0.46
promoter activity interaction Z-score [4, 11]: 0.161 ± 0.081
promoter activity interaction Z-score [4, 12]: 0.493 ± 0.4
promoter activity interaction Z-score [4, 13]: 0.0711 ± 0.33
promoter activity interaction Z-score [4, 14]: -0.912 ± 0.1
promoter activity interaction Z-score [4, 15]: -0.286 ± 0.13
promoter activity interaction Z-score [4, 16]: -0.426 ± 0.29
promoter activity interaction Z-score [4, 17]: -1.18 ± 0.44
promoter activity interaction Z-score [4, 18]: -0.966 ± 0.2
promoter activity interaction Z-score [4, 19]: 0.057 ± 0.46
promoter activity interaction Z-score [4, 20]: 0.0892 ± 0.25
promoter activity interaction Z-score [4, 21]: -0.403 ± 0.09
promoter activity interaction Z-score [4, 22]: -0.691 ± 0.56
promoter activity interaction Z-score [5, 7]: 0.261 ± 0.1
promoter activity interaction Z-score [5, 8]: 0.522 ± 0.037
promoter activity interaction Z-score [5, 9]: 0.347 ± 0.19
promoter activity interaction Z-score [5, 10]: 0.264 ± 0.44
promoter activity interaction Z-score [5, 11]: 0.256 ± 0.0038
promoter activity interaction Z-score [5, 12]: 0.598 ± 0.099
promoter activity interaction Z-score [5, 13]: 0.475 ± 0.19
promoter activity interaction Z-score [5, 14]: 0.221 ± 0.36
promoter activity interaction Z-score [5, 15]: 0.22 ± 0.037
promoter activity interaction Z-score [5, 16]: 0.334 ± 0.14
promoter activity interaction Z-score [5, 17]: 0.132 ± 0.069
promoter activity interaction Z-score [5, 18]: -0.0814 ± 0.51
promoter activity interaction Z-score [5, 19]: 0.104 ± 0.3
promoter activity interaction Z-score [5, 20]: 0.366 ± 0.082
promoter activity interaction Z-score [5, 21]: 0.122 ± 0.097
promoter activity interaction Z-score [5, 22]: 0.0852 ± 0.84
promoter activity interaction Z-score [6, 7]: -0.101 ± 0.82
promoter activity interaction Z-score [6, 8]: 0.236 ± 0.64
promoter activity interaction Z-score [6, 9]: 0.123 ± 0.14
promoter activity interaction Z-score [6, 10]: 0.273 ± 0.67
promoter activity interaction Z-score [6, 11]: 0.46 ± 0.55
promoter activity interaction Z-score [6, 12]: 0.0925 ± 0.54
promoter activity interaction Z-score [6, 13]: 1.34 ± 1.4
promoter activity interaction Z-score [6, 14]: -0.689 ± 1
promoter activity interaction Z-score [6, 15]: 0.324 ± 0.25
promoter activity interaction Z-score [6, 16]: 0.169 ± 0.61
promoter activity interaction Z-score [6, 17]: -0.992 ± 0.65
promoter activity interaction Z-score [6, 18]: 0.413 ± 0.89
promoter activity interaction Z-score [6, 19]: 0.769 ± 0.93
promoter activity interaction Z-score [6, 20]: 0.232 ± 0.41
promoter activity interaction Z-score [6, 21]: 0.664 ± 0.066
promoter activity interaction Z-score [6, 22]: 0.553 ± 0.38
